Test results taken from ChEMBL document CHEMBL3988442, “University of Dundee, Small-Polar-MMV Screening Library” (2021).
The campaign covered roughly 69,000 compounds. About 950 (1.4%) showed an effect of 50% or more. This excerpt belongs to a sample that is enriched for strong results.

Test system: Mycobacterium tuberculosis
Assay: Cornell M. t heat shock assay; note: in the data most compounds retested in dose-response had high values
Assay type: functional, organism-based
Parameters: dose or concentration left out as unconfirmed

SMILES | Percent Effect [%]
O=C(NC1CCCCC1)N1CCc2onc(COc3cccnc3)c2C1.O=C(O)C(F)(F)F | 9.654
CCOCC(=O)Nc1cccnc1-n1ccnc1C | 3.015
CN(C)c1nc(N)nc(CN2CCCC2c2ccsc2)n1 (configuration not stated) | 64.16
O=C(CCNC1(c2nccs2)CCCC1)N1CCOCC1 | -14.8
CN1CCCCc2c1nc1c(c2N)CCC1.O=C(O)c1cc([N+](=O)[O-])ccc1Cl | -19.05
CC(C)CN1CCN(C)C2(CCN(Cc3ccsc3)CC2)C1=O.O=C(O)C(F)(F)F.O=C(O)C(F)(F)F | -18.88
Cc1ccc(-c2nc(CN3CCc4cnc(C)nc4C3)no2)cc1 | 7.068
CN(C)C(c1ccccn1)[C@H]1CC[C@H](CNC(=O)C2CCCC2)CC1 (some centres not stated) | 5.9375
COCC(=O)N1CC[C@H]2O[C@@H](C)C[C@H]2C1 | 64.99
CNCC(=O)N1CCCC1c1n[nH]cc1-c1ccccc1F.Cl (configuration not stated) | -23.25
Cc1ccc([C@]2(O)CC[C@H]3CN(Cc4cccc(Cl)c4Cl)C[C@H]32)nc1.O=C(O)CC(O)(CC(=O)O)C(=O)O | 90.52
Cn1nccc1-c1nnn2c1COCC(CNC1CCOCC1)C2.O=C(O)C(F)(F)F.O=C(O)C(F)(F)F (configuration not stated) | 3.559
Cc1nc(-c2ccnc(N3CCNCC3)n2)no1.Cl.Cl | 10.1
O=C(O)C(F)(F)F.O=C1C[C@H]2[C@@H](CCN2C(=O)c2ccc[nH]2)N1CCN1CCCC1 | -37.83
Cc1cnc(N2Cc3nccn3CC(Cn3ncccc3=O)C2)nc1.O=C(O)C(F)(F)F (configuration not stated) | -35.14
COCCNc1nc2c(c(NCc3ccncc3)n1)CCNCC2 | -8.417
c1ccc(CNc2ccccc2N2CCCC2)nc1 | 50.65
Cc1ccc(-c2nc(CN3CCOC(Cn4cccn4)C3)cs2)o1 (configuration not stated) | 19.35
CCc1nc(C2CCCN2Cc2nccn2Cc2ccccc2)no1 (configuration not stated) | 20.06
Cc1cnn(CC2CCCN2Cc2nc(C)c3ccccc3n2)c1 (configuration not stated) | 101.6
O=C(NC[C@H]1CC[C@H](c2ccnc3ncnn32)CC1)C1CC1 | 14.38
Cc1noc(C)c1CCC(=O)N1CCN(CCn2cccn2)CC1 | -5.618
Cc1cc(N2CCC(c3nnc(CN(C)C)n3C3CC3)CC2)ccn1 | -0.4086
Cc1cccc(NC(=O)C2(n3cnnn3)CCCCC2)n1 | -23.83
O=C(O)C(F)(F)F.O=C(c1cnccn1)N1C[C@@H]2C[C@@H](c3nc(C4CC4)cs3)O[C@@H]2C1 | 1.274
COc1cc(COCC2CCN(Cc3ccccn3)CC2)cc(OC)c1.O=C(O)C(=O)O | -10.83
Cc1ccnc(NC(=O)c2[nH]nc(C(C)C)c2Br)c1 | 68.96
